Compounds with a hit are over-represented: about 17% of the library has one in this group of screens.
HepG2 tox: kills HepG2 cells in TGF-b inhibitor counter-screen | HepG2 CAGA-GFP viability, ATP luminescence, 18 h | Potency, µM (highest dose often 46.1 µM), for inactives: at the top dose activity change, negative = cytotoxicity, actives largely listed as cytotoxic | 410,000 compounds, 0.76% hits
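HepG2 CAGA-GFP cells (1000/well, DMEM with 1% FBS) received compound, then TGF-beta at 500 pg/mL final, and were incubated 18 hours at 37 degrees C. Viability was read by CellTiter-Glo luminescence. Media-only wells were set as complete cell-killing and DMSO as no toxicity.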
DT40 TDP1 no CPT: qHTS for Inhibitors of human tyrosyl-DNA phosphodiesterase 1 (TDP1): qHTS in cells in absence of CPT; DT40 Tdp1-/- hTDP1 cells, no CPT, ATP luminescence, 48 h; 420,000 compounds, 15% hits; AID 686978, 2013; Potency, µM (titrated, usually from 46.2 µM), inactives show at the top dose activity change, negative = growth inhibition, actives largely listed as inhibitors; further: on the % scale 0 is the no-effect control and ±100 the full control effect; nearly all actives have a fitted effect of over 55% in size
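Chicken DT40 Tdp1-/- cells complemented with human TDP1, screened without camptothecin (DMSO vehicle only), 400 cells/well. Compounds pin-transferred, cells incubated at 37 °C for at least 48 hr. Growth read as ATP-dependent luminescence (CellTiter-Glo, 30 min at RT).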
DT40 TDP1 CPT: DT40-hTDP1 cell growth loss with CPT; chicken DT40 Tdp1-/-;hTDP1 cells + 20 nM CPT, ATP luminescence, 48 h; Potency, µM (series often up to 46.2 µM), inactives show at the highest dose activity change, negative = growth inhibition, usual class: inhibitors; 420,000 compounds, 12% hits; further: on the % scale 0 is the no-effect control and ±100 the full control effect; nearly all actives have a fitted effect of over 55% in size
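Chicken DT40 Tdp1-/- cells stably complemented with human TDP1 were seeded at 400 cells/well in medium containing 20 nM camptothecin, exposed to pin-transferred compounds, and grown at 37 °C for at least 48 hr. Viability was read as ATP luminescence.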
ATXN viability: cell viability loss in ATXN counter-screen; S2 cells (HEK-293 line with an ATXN2-luciferase reporter) viability, CellTiter-Fluor protease fluorescence, 24 h; Potency, µM (top dose mostly 56.7 µM), usual class: cytotoxic; 400,000 compounds, 0.49% hits; further: nearly all actives have a fitted effect of over 40% in size
ATXN2 expr inh: inhibitors of ATXN2 expression; HEK-293 ATXN2-luciferase reporter, luminescence, 24 h; Potency, µM (doses to about 57 µM), inactives show at the highest dose activity change, negative = inhibition, hits mostly inhibitors; 360,000 compounds, 0.72% hits; AID 1745845; further: on the % scale 0 is the no-effect control and ±100 the full control effect; nearly all actives have a fitted effect of over 55% in size
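ATXN2-luciferase reporter cells (luciferase flanked by upstream and downstream ATXN2 gene portions) were treated 24 h at 37 °C with compounds at up to 57 uM. SteadyGlo luminescence gave expression; GF-AFC fluorescence gave viability.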
TGFb SMAD3 inh: blocks TGF-b signaling; HepG2 CAGA-GFP TGF-b/SMAD3 reporter, GFP fluorescence, 18 h; TGF-beta stimulated, 500 pg/mL final; Potency, µM (series often up to 46.1 µM), inactives show at the highest dose activity, negative = inhibition, hits mostly inhibitors; 410,000 compounds, 1.2% hits; further: on the % scale 0 is the no-effect control and ±100 the full control effect; nearly all actives have a fitted effect of over 65% in size
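Inhibition of TGF-beta-driven CAGA-GFP reporter expression in HEPG2 cells is measured by cellular GFP fluorescence after 18 h stimulation with 500 pg/mL recombinant TGF-beta in 1% FBS medium at 37 degrees C.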
Starred values were filed as active, the others as inactive; [ ] = dose if it differs, or a comment. The call rests on the fitted dose curve; in most records, active means well fitted curve in the direction sought with a large enough effect; inconclusive means small, poorly fitted or top-dose-only effect, or another doubt; inactive means no such curve, though single readings can be large; an effect the other way counts as inactive or inconclusive. Potency means the concentration at half of the fitted maximal effect.

What do the screens show for `CC(=O)N(Cc1ccccc1C)c1cccc(C)c1C`?
HepG2 tox: 2%; DT40 TDP1 no CPT: -24%; DT40 TDP1 CPT: -14%; ATXN viability: inactive; ATXN2 expr inh: -4%[11.3 µM]; TGFb SMAD3 inh: 0%

How did O=C(Nc1ccc(F)cc1)C(CCc1ccccc1)N1CCN(c2ccncc2)CC1 (centres undefined) do in these assays?
DT40 TDP1 no CPT: 23µM*; DT40 TDP1 CPT: 16µM*

How did O=C1NC[C@H](Cc2ccccc2)N(C[C@@H]2CCCN2C[C@H](Cc2ccc(O)cc2)N2C[C@H](Cc3ccccc3)N(CC3CCCCCC3)C(=O)C2=O)C1=O do in these assays?
DT40 TDP1 no CPT: inconclusive; DT40 TDP1 CPT: inconclusive; ATXN viability: inconclusive; ATXN2 expr inh: -28%

What do the screens show for `COc1cccc(C(C)=NNc2ccc([N+](=O)[O-])cc2[N+](=O)[O-])c1OC`?
HepG2 tox: -61%; DT40 TDP1 no CPT: 21µM*; DT40 TDP1 CPT: inconclusive; ATXN viability: inactive; TGFb SMAD3 inh: inconclusive

Results for CCOC(=O)c1c(C)[nH]c(CCC(=O)Nc2c(Cl)cc(OC)cc2OC)c1C ?
HepG2 tox: -19%; DT40 TDP1 no CPT: inconclusive; DT40 TDP1 CPT: inconclusive; TGFb SMAD3 inh: -9%

How did C#CCOc1ccc(/C=C2/C(=O)NN(c3ccc(F)cc3)C2=O)cc1OC do in these assays?
HepG2 tox: -5%; DT40 TDP1 no CPT: 11%; DT40 TDP1 CPT: 0%; ATXN viability: inactive; ATXN2 expr inh: -9%; TGFb SMAD3 inh: 74%

How did COc1ccc([C@@H]2[C@@H]3C(=O)N(C(C)(C)C)C(=O)[C@@H]3[C@]3(Cc4ccc(Cl)cc4)C(=O)N(c4cccc(F)c4)C(=O)N23)cc1 do in these assays?
HepG2 tox: -6%; DT40 TDP1 no CPT: inconclusive; DT40 TDP1 CPT: inconclusive; ATXN viability: inactive; ATXN2 expr inh: 1%; TGFb SMAD3 inh: -1%

How did O=C(NCc1ccccc1OC(F)(F)F)C1CCC(=O)N(CCc2ccccn2)C1 (centres undefined) do in these assays?
HepG2 tox: 4%; DT40 TDP1 no CPT: 6%; DT40 TDP1 CPT: 10%; ATXN viability: inactive; ATXN2 expr inh: 5%; TGFb SMAD3 inh: 20%

What do the screens show for `Cc1cc(C(=O)N/N=C/c2c3ccccc3cc3ccccc23)n[nH]1`?
HepG2 tox: -46%; DT40 TDP1 no CPT: 9.2µM*; DT40 TDP1 CPT: inconclusive; ATXN viability: inconclusive; ATXN2 expr inh: -18%; TGFb SMAD3 inh: inconclusive

What do the screens show for `Cc1cccc(Nc2c(-c3cccs3)nc3nc(C)cc(C)n23)c1`?
HepG2 tox: -29%; DT40 TDP1 no CPT: inconclusive; DT40 TDP1 CPT: 26µM*; TGFb SMAD3 inh: -18%

What do the screens show for `COc1ccc(N(Cc2cccs2)C(=O)COc2cc(C)c(Cl)c(C)c2)cc1`?
HepG2 tox: -28%; DT40 TDP1 no CPT: inconclusive; DT40 TDP1 CPT: inconclusive; TGFb SMAD3 inh: 16µM*

How did CCN(CC)S(=O)(=O)c1cccc(NC(=O)CNC2CCCCCC2)c1 do in these assays?
HepG2 tox: -11%; DT40 TDP1 no CPT: inconclusive; DT40 TDP1 CPT: inconclusive; ATXN viability: inconclusive; TGFb SMAD3 inh: inconclusive

How did Cc1ccc(NC(=O)NCCOCCn2c(=O)oc3ccccc32)cc1F do in these assays?
HepG2 tox: -20%; DT40 TDP1 no CPT: 5.8µM*; DT40 TDP1 CPT: 5.8µM*; ATXN viability: inactive; ATXN2 expr inh: -20%; TGFb SMAD3 inh: inconclusive

Results for C[C@@H](c1ncncc1F)C(O)(Cn1cncn1)c1ccc(F)cc1F (some centres undefined) ?
DT40 TDP1 no CPT: -21%; DT40 TDP1 CPT: -27%; ATXN viability: inactive; ATXN2 expr inh: 14%

Results for COc1ccc(-c2cc(-c3ccccc3)nc(SCC(=O)Nc3ccccc3C)c2C#N)cc1 ?
HepG2 tox: -27%; DT40 TDP1 no CPT: 0%; DT40 TDP1 CPT: 3%; ATXN viability: inconclusive; ATXN2 expr inh: 12%; TGFb SMAD3 inh: -9%

How did COc1cc2cc(C(=O)N3CCc4ccccc4C3)[nH]c2cc1OC do in these assays?
HepG2 tox: 8%; DT40 TDP1 no CPT: 4%; DT40 TDP1 CPT: -4%; ATXN viability: inactive; ATXN2 expr inh: -1%; TGFb SMAD3 inh: 8%

How did Cc1cccc(-n2ncc3c(NCc4ccccc4)ncnc32)c1 do in these assays?
HepG2 tox: -21%; DT40 TDP1 no CPT: 6.5µM*; DT40 TDP1 CPT: 4.6µM*; ATXN viability: inconclusive; ATXN2 expr inh: 12%; TGFb SMAD3 inh: inconclusive

Results for COc1ccc(-c2nc(-c3ccccc3)nc(Cl)c2C#N)cc1 ?
HepG2 tox: -12%; DT40 TDP1 no CPT: 10µM*; DT40 TDP1 CPT: inconclusive; ATXN viability: inactive; ATXN2 expr inh: 1%; TGFb SMAD3 inh: 11%

What do the screens show for `CC1CC(C)(C)NC(=S)N1CCC(=O)NCCc1ccc(Cl)cc1` (centres undefined)?
HepG2 tox: -21%; DT40 TDP1 no CPT: inconclusive; DT40 TDP1 CPT: -14%; ATXN viability: inactive; ATXN2 expr inh: -17%; TGFb SMAD3 inh: 1%

What do the screens show for `COc1cccc(N(CC(=O)N2CCN(c3ccccc3OC)CC2)S(C)(=O)=O)c1`?
HepG2 tox: -11%; DT40 TDP1 no CPT: inconclusive; DT40 TDP1 CPT: -9%; ATXN viability: inactive; ATXN2 expr inh: 0%; TGFb SMAD3 inh: -8%

How did Cc1cc2cc(C(c3nnnn3Cc3ccco3)N3CCc4ccccc4C3)c(=O)[nH]c2cc1C (centres undefined) do in these assays?
HepG2 tox: -13%; DT40 TDP1 no CPT: 23µM*; DT40 TDP1 CPT: inconclusive; ATXN viability: inactive; ATXN2 expr inh: -21%; TGFb SMAD3 inh: inconclusive

Results for COc1ccc(CNCC(O)COc2ccc(C)cc2[N+](=O)[O-])cc1 (centres undefined) ?
HepG2 tox: -12%; DT40 TDP1 no CPT: inconclusive; DT40 TDP1 CPT: inconclusive; ATXN viability: inactive; ATXN2 expr inh: 3%; TGFb SMAD3 inh: 10%

How did O=C(NC1C2CC3CC(C2)CC1C3)c1ccc(Br)o1 (centres undefined) do in these assays?
HepG2 tox: -8%; DT40 TDP1 no CPT: -24%; DT40 TDP1 CPT: 5%; ATXN viability: inactive; ATXN2 expr inh: -8%; TGFb SMAD3 inh: -17%

Results for COc1cc(NC(=O)c2ccc(S(=O)(=O)N(C)c3ccccc3)cc2)cc(OC)c1 ?
HepG2 tox: -16%; DT40 TDP1 no CPT: 16µM*; DT40 TDP1 CPT: inconclusive; ATXN viability: inactive; ATXN2 expr inh: -16%; TGFb SMAD3 inh: 1%

Results for Cc1cc(-c2c(C)[nH]n(-c3ccc(Cl)cc3)c2=O)n[nH]1 ?
HepG2 tox: -43%; DT40 TDP1 no CPT: 13µM*; DT40 TDP1 CPT: 7.3µM*; ATXN viability: inactive; ATXN2 expr inh: -1%; TGFb SMAD3 inh: -25%

What do the screens show for `O=C(Nc1nc(-c2ccccc2)cs1)c1ccc2c(=O)n3c(nc2c1)CCCCC3`?
HepG2 tox: -23%; DT40 TDP1 no CPT: 8.2µM*; DT40 TDP1 CPT: 16µM*; ATXN viability: inconclusive; ATXN2 expr inh: 14µM*; TGFb SMAD3 inh: inconclusive

What do the screens show for `CCc1nnc(NC(=O)CSc2nc(-c3ccccc3)cc(-c3ccc(F)cc3)c2C#N)s1`?
HepG2 tox: -33%; DT40 TDP1 no CPT: inconclusive; DT40 TDP1 CPT: 9.2µM*; ATXN viability: inactive; ATXN2 expr inh: inconclusive; TGFb SMAD3 inh: 15%

From PubChem BioAssay
